Bioassay records (PubChem BioAssay)
Only some compounds are listed: those with a hit (about 8.1% of all), similar ones and a draw of the others.
MITF inh: MITF inhibition; inhibition, % (concentration not given with the values); TRPM1 promoter luciferase, luminescence, 24 h; AID 2240; 37,000 tested, 0.28% active; in the data active means inhibition above about 85%; inconclusive means no clear call, values can overlap the other calls; inactive means below about 68%;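 further: human melanocyte line stably carrying TRPM1 promoter luciferase reporter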
Shh pathway inh: blocks Sonic Hedgehog signaling; Shh-LIGHT2 Gli-luciferase reporter, 30 h; inhibition, % (test concentration not listed); 22,000 tested, 2.1% active;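 active means mean inhibition across valid replicates above about 65%, limit read from the data; inconclusive means mean under the limit, yet half or more replicates past it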;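 further: pathway switched on by Shh-conditioned medium diluted 1 in 25 in low serum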
NOMO-1 viab: STK33 inhibitor candidate reducing NOMO-1 cell viability; 37,000 tested, 7.5% active; inhibition, % (concentration not given with the values); NOMO-1 AML viability, CellTiter-Glo luminescence, 72 h; in the data active means inhibition above about 80%; inconclusive means no clear call, values can overlap the other calls
Each line names hits and unclear results; the compound was inactive in the other large screens.

Cc1nn(Cc2cccc(Oc3ccccc3)c2)c(C)c1NC(=O)c1nc2ncccn2n1	none (no result: Shh pathway inh)
Cc1[nH]c2ccccc2c1C(=O)CSc1ncn[nH]1	none (no result: Shh pathway inh)
C[C@@H]1CN([C@H](C)CO)C(=O)c2cccc(NC(=O)Nc3ccc(C(F)(F)F)cc3)c2O[C@H]1CN(C)Cc1ccc(-c2ccccc2)cc1	NOMO-1 viab 110
CN1CCN(CC(=O)N2N=C(c3c(-c4ccccc4)c4cc(Cl)ccc4[nH]c3=O)CC2c2ccccc2)CC1 (centres undefined)	NOMO-1 viab 124.3 (no result: Shh pathway inh)
Cc1ccc(S(=O)(=O)Nc2ccc3c(c2)CC(=O)N([C@@H](C)CO)C[C@H](C)[C@H](CN(C)Cc2ccc(Oc4ccccc4)cc2)O3)cc1	NOMO-1 viab 120
C[C@H](CO)N1C[C@H](C)[C@@H](CN(C)Cc2ccc(-c3ccccc3)cc2)Oc2ccc(NS(=O)(=O)c3ccc(F)cc3)cc2C1=O	none
COc1ccc(C2CC(=O)c3ccc(OC)cc3O2)cc1 (centres undefined)	none
O=[N+]([O-])c1ccc(NC(=S)NCCCn2ccnc2)cc1	none (no result: Shh pathway inh)
CCOC(=O)c1c(NC(=O)CSc2ncccn2)sc2c1CCCC2	none (no result: Shh pathway inh)
CC(C)NC(=O)Nc1ccc2c(c1)C(=O)N([C@@H](C)CO)C[C@@H](C)[C@H](CN(C)Cc1ccc(C(=O)Nc3ccccc3N)cc1)O2	none (no result: Shh pathway inh)
COc1ccc(S(=O)(=O)Nc2cccc3c2O[C@@H](CN(C)Cc2ccc(Cl)c(Cl)c2)[C@@H](C)CN([C@@H](C)CO)C3=O)cc1	none
C=CCN(CC=C)CC(O)Cn1cnc2c1c(=O)n(C)c(=O)n2C (centres undefined)	none
O=C(COC(=O)C1CC=CCC1C(=O)OCC(=O)c1ccc(Cl)cc1)c1ccc(Cl)cc1 (centres undefined)	none (no result: Shh pathway inh)
C[C@H](CO)N1C[C@H](C)[C@@H](CN(C)Cc2ccc(C(F)(F)F)cc2)Oc2c(NC(=O)Nc3ccc4c(c3)OCO4)cccc2C1=O	NOMO-1 viab 104.6
C[C@@H]1CN([C@H](C)CO)C(=O)c2cccc(NC(=O)c3ccncc3)c2O[C@H]1CN(C)Cc1ccc(C(=O)Nc2ccccc2N)cc1	none (no result: Shh pathway inh)
CC(=O)c1cccc(NC(=O)CSC2=C(C#N)C(c3ccccc3C)C3=C(CCCC3=O)N2)c1 (centres undefined)	none (no result: Shh pathway inh)
CCOC(=O)c1ccccc1NC(=O)CN1C(=O)c2cccc3cccc1c23	none (no result: Shh pathway inh)
CC(=O)NCCOc1ccc(C2CCCCC2)cc1	none
C[C@@H]1CN([C@@H](C)CO)C(=O)c2cccc(NC(=O)C3CCOCC3)c2O[C@@H]1CN(C)Cc1ccc(C(=O)Nc2ccccc2N)cc1	NOMO-1 viab 126.4 (no result: Shh pathway inh)
CS(=O)(=O)N(CC(=O)Nc1cc(Cl)ccc1Oc1ccccc1)c1ccccc1F	none (no result: Shh pathway inh)
Cc1ccc(S(=O)(=O)N(C)C[C@@H]2Oc3ccc(NS(=O)(=O)c4ccccc4)cc3C(=O)N([C@H](C)CO)C[C@@H]2C)cc1	none (no result: Shh pathway inh)
C[C@H](CO)N1C[C@H](C)[C@H](CN(C)Cc2ccc(C(=O)Nc3ccccc3N)cc2)Oc2ccc(NC(=O)c3ccncc3)cc2CC1=O	NOMO-1 viab 128 (no result: Shh pathway inh)
Cn1c(SCC(=O)c2ccccc2)nnc1-c1cc2ccccc2o1	none (no result: Shh pathway inh)
COc1ccc(NC(=O)Nc2cccc3c2O[C@H](CN(C)Cc2ccc4c(c2)OCO4)[C@H](C)CN([C@H](C)CO)C3=O)cc1	none
COc1ccc(NC(=O)Nc2ccc3c(c2)C(=O)N([C@@H](C)CO)C[C@H](C)[C@H](CN(C)Cc2ccc(-c4ccccc4)cc2)O3)cc1	none (no result: Shh pathway inh)
COc1ccc(S(=O)(=O)Nc2ccc3c(c2)CC(=O)N([C@@H](C)CO)C[C@H](C)[C@@H](CN(C)C(=O)Nc2ccc(F)cc2)O3)cc1	none (no result: Shh pathway inh)
O=C1N=c2ccccc2=N/C1=N\C(=S)Nc1ccccc1	NOMO-1 viab 122
C[C@H]1CN([C@@H](C)CO)C(=O)Cc2cc(NS(=O)(=O)c3ccccc3)ccc2O[C@@H]1CN(C)Cc1ccc(Cl)c(Cl)c1	NOMO-1 viab 122
Cc1cc(C(=O)Nc2cccc3c2O[C@@H](CN(C)Cc2ccc(Oc4ccccc4)cc2)[C@H](C)CN([C@H](C)CO)C3=O)n(C)n1	Shh pathway inh 69, NOMO-1 viab 89
O=C(COc1ccc(Br)cc1)Nc1cccc(-c2nnc(-c3ccccc3)o2)c1	none (no result: Shh pathway inh)
C[C@H](CO)N1C[C@H](C)[C@H](CN(C)Cc2ccc(-c3ccccc3)cc2)Oc2ccc(NC(=O)CCCCCC(=O)Nc3ccccc3N)cc2C1=O	none (no result: Shh pathway inh)
COc1ccc([N+](=O)[O-])cc1NC(=O)CN(c1ccccc1Br)S(C)(=O)=O	none (no result: Shh pathway inh)
C[C@@H]1CN([C@H](C)CO)C(=O)Cc2cc(NS(=O)(=O)c3cccs3)ccc2O[C@@H]1CN(C)Cc1ccc(Oc2ccccc2)cc1	NOMO-1 viab 117.9
C[C@@H]1CN([C@H](C)CO)C(=O)c2cc(NC(=O)Nc3ccc(F)cc3)ccc2O[C@H]1CN(C)C(=O)Nc1ccc(C(F)(F)F)cc1	none
Cc1ccc(OCC(=O)Nc2ccc3oc(-c4ccccc4C)nc3c2)c(C)c1	none (no result: Shh pathway inh)
CC1=CC(C)(C)N2C(=O)C(=O)c3cc(OC(=O)CN4C(=O)c5cccc6cccc(c56)C4=O)cc1c32	NOMO-1 viab 119.0 (no result: Shh pathway inh)
CC(C)NC(=O)Nc1cccc2c1O[C@H](CN(C)C(=O)Nc1ccc3c(c1)OCO3)[C@@H](C)CN([C@H](C)CO)C2=O	none
C[C@@H]1CN([C@H](C)CO)C(=O)Cc2cc(NS(=O)(=O)c3ccccc3)ccc2O[C@@H]1CN(C)Cc1ccc(Cl)c(Cl)c1	Shh pathway inh inconclusive, NOMO-1 viab 85
COc1cc2ncnc(Nc3cccc(O)c3)c2cc1OC	none
C[C@H](CO)N1C[C@H](C)[C@H](CN(C)Cc2ccc(Cl)c(Cl)c2)Oc2ccc(NS(C)(=O)=O)cc2C1=O	none (no result: Shh pathway inh)
C[C@@H]1CCCCO[C@H](CN(C)Cc2ccc(C(=O)Nc3ccccc3N)cc2)[C@@H](C)CN([C@H](C)CO)C(=O)c2cc(NS(=O)(=O)c3cn(C)cn3)ccc2O1	none (no result: Shh pathway inh)
O=C(Nc1ccccc1C(=O)OCc1ccc([N+](=O)[O-])cc1)c1ccco1	none (no result: Shh pathway inh)
CS(=O)(=O)N(CC(=O)Nc1cccnc1)c1cccc(Br)c1	none (no result: Shh pathway inh)
C[C@H](CO)N1C[C@H](C)[C@H](CN(C)Cc2ccc(C(F)(F)F)cc2)Oc2ccc(NC(=O)c3ccncc3)cc2CC1=O	none
Cc1ccc([N+](=O)[O-])cc1NC(=O)CSc1nnc(-c2ccncc2)n1-c1ccccc1	none (no result: Shh pathway inh)
Cc1ccc(S(=O)(=O)N(C)C[C@@H]2Oc3c(NC(=O)NC4CCCCC4)cccc3C(=O)N([C@H](C)CO)C[C@@H]2C)cc1	Shh pathway inh 106.6, NOMO-1 viab 90.8
C[C@@H]1CN([C@H](C)CO)C(=O)Cc2cc(NC(=O)NC3CCCCC3)ccc2O[C@H]1CN(C)Cc1ccc(C(F)(F)F)cc1	NOMO-1 viab 93
O=C(CN1C(=O)c2ccccc2C1=O)Nc1ccc(S(=O)(=O)N2CCCCCC2)cc1	none (no result: Shh pathway inh)
C[C@@H]1CN([C@H](C)CO)C(=O)Cc2cc(NC(=O)CCCCCC(=O)Nc3ccccc3N)ccc2O[C@H]1CN(C)Cc1ccc(C(F)(F)F)cc1	NOMO-1 viab 114 (no result: Shh pathway inh)
C[C@H](CO)N1C[C@H](C)[C@@H](CN(C)Cc2ccc(C(F)(F)F)cc2)Oc2c(NC(=O)c3nc4ccccc4s3)cccc2C1=O	NOMO-1 viab 106
CC(C)(C)NS(=O)(=O)c1ccc(NC(=O)CSc2nc3ccccc3s2)cc1	none (no result: Shh pathway inh)
C[C@@H]1CN([C@H](C)CO)C(=O)c2cccc(NC(=O)Nc3ccccc3)c2O[C@H]1CN(C)C(=O)Nc1ccc(C(F)(F)F)cc1	none
